Hits are enriched below; roughly 4% of the tested compounds scored in any of these assays.
FBA Mtb inh = Mtb fructose-bisphosphate aldolase inhibition. P9WQA3. purified M. tuberculosis FBA, fluorescence read-out. inhibition, % at 1 µM. hit rate 2.3% among 360,000; in the data active = inhibition above about 27%;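 also: 0% = vehicle and 100% = reference inhibitor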
Target sequence (P9WQA3 whole entry, looked up): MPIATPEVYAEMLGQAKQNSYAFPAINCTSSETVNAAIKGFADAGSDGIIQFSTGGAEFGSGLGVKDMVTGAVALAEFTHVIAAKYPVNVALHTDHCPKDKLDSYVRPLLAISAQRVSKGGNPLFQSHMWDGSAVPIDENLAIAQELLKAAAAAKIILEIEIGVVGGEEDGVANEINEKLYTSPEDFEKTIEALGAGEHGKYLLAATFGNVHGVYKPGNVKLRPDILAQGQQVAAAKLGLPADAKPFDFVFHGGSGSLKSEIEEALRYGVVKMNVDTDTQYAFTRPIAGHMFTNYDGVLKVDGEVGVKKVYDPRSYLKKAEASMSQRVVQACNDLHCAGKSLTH
CCHFV vOTU inh = CCHFV vOTU protease inhibition; hit rate 0.55% among 370,000; inhibition, % at 11.5 µM; Pep-AMC fluorescence; also: 0% = vehicle wells with enzyme and 100% = no enzyme wells
MazF activator = increases E. coli MazEF RNase cleavage of RNA; hit rate 0.32% among 350,000; FAM/BHQ RNA-DNA oligo cleavage fluorescence, 5 h; activation, % at 20 µM; P0AE70; AID 504720; in the data active = activation above about 50%
Target sequence (P0AE70 whole entry, looked up): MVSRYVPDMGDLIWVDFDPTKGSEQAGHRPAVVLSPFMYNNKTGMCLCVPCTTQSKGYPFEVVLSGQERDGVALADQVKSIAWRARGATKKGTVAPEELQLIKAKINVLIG
GDH-TPI inh = inhibits GDH-TPI coupling enzymes, artifact for Mtb FBA screen | inhibition, % at 4.8 µM | AID 588335 | hit rate 1.2% among 360,000 | GDH-TPI coupled enzyme counterscreen, NADH absorbance;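 also: 0% = DMSO wells and 100% = wells lacking the enzyme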
Mtb betalactam = beta-lactam sensitization of Mtb H37Rv. M. tuberculosis H37Rv growth with meropenem, percent inhibition. inhibition, % at 25 µM. hit rate 0.27% among 330,000. AID 434955; call rule not given here;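 also: growth measured after seven days incubation then overnight dye step; 0% = bacteria only wells and 100% = bacteria with antibiotic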
Numbers without * were called inactive. Rule as the data show it, unless noted: active = inhibition above about 30%; inactive = the rest.

How did COc1ccc(/C=N/Nc2ccc(C(=O)O)cc2)cc1OC do in these assays?
FBA Mtb inh: -1.7; CCHFV vOTU inh: 1.8; MazF activator: -0.9; GDH-TPI inh: 46.8*; Mtb betalactam: 4.8

Results for Cc1ccc(-n2c(N)c(C(=O)Nc3ccccc3F)sc2=S)cc1C ?
FBA Mtb inh: -0.2; CCHFV vOTU inh: 7.9; MazF activator: 1.7; GDH-TPI inh: 32.9*; Mtb betalactam: -6.2

Results for O=C(Nc1ccc(Cl)cc1)C1CCCN1S(=O)(=O)c1cccc2cccnc12 (centres undefined) ?
CCHFV vOTU inh: 7.7

What do the screens show for `CN1CCN(C(=O)c2cccc(-c3cccc4nccn34)c2)CC1`?
FBA Mtb inh: 16.4; CCHFV vOTU inh: -1.5; GDH-TPI inh: 12.9

How did C=CC[C@H]1c2ccccc2[C@H]2N3N=Cc4ccccc4[C@H]3[C@H](CCCC)C(=O)N2N1C(=O)c1ccccc1 do in these assays?
CCHFV vOTU inh: 1.3

What do the screens show for `CC(Nc1ccc2c(c1)OCCO2)C(=O)N1c2ccccc2CC1C` (centres undefined)?
FBA Mtb inh: 2.1; CCHFV vOTU inh: 7.9; MazF activator: -0.7; GDH-TPI inh: 5.5; Mtb betalactam: -4.2

How did Cc1cc(C)nc(N/N=C/c2ccco2)n1 do in these assays?
FBA Mtb inh: -2.4; CCHFV vOTU inh: -3.3; MazF activator: 1.2; GDH-TPI inh: 31.5*; Mtb betalactam: -1.7

What do the screens show for `Cc1noc(C)c1COC(=O)c1cc2c3ccccc3n(C)c2s1`?
FBA Mtb inh: 4.8; CCHFV vOTU inh: -3.5; MazF activator: -5.5; GDH-TPI inh: 39.5*; Mtb betalactam: 10.6

How did CCOc1ccc2c(C)c(C)c(=O)oc2c1OCC do in these assays?
FBA Mtb inh: 14.6; CCHFV vOTU inh: -5.0; MazF activator: 7.2; GDH-TPI inh: 8.1; Mtb betalactam: 45.9

Results for O=C(CSc1nnc(-c2ccccc2)n1-c1ccc(Cl)cc1)Nc1ccccc1-c1ccccc1 ?
CCHFV vOTU inh: 17.1

How did Cc1ccc(/C=N/NC(=O)c2c[nH]c3ccccc23)o1 do in these assays?
FBA Mtb inh: -5.7; MazF activator: 7.0; GDH-TPI inh: 59.3*; Mtb betalactam: 5.3

Results for COc1cccc(C(=O)N/N=c2/oc3ccccc3cc2C(N)=O)c1 ?
FBA Mtb inh: -3.2; CCHFV vOTU inh: 11.1; MazF activator: 17.2; GDH-TPI inh: 18.6; Mtb betalactam: -4.6

What do the screens show for `C/C(=N\NC(=O)CSc1nnc(-c2ccccc2)n1-c1ccc(C)cc1)c1ccc(-c2ccccc2)cc1`?
CCHFV vOTU inh: 0.4

What do the screens show for `COc1cc(/C=N/NC(N)=S)ccc1OCC(=O)Nc1ccc(C)cc1`?
FBA Mtb inh: 1.8; CCHFV vOTU inh: -4.6; MazF activator: 10.6; GDH-TPI inh: 39.8*; Mtb betalactam: 73.2

What do the screens show for `CCc1cc(=O)oc2cc(OCC(=O)N3CCC(C(N)=O)CC3)ccc12`?
FBA Mtb inh: 22.9; CCHFV vOTU inh: -10.2; MazF activator: 7.1; GDH-TPI inh: 11.8; Mtb betalactam: 1.9

What do the screens show for `COc1ccc(CNS(=O)(=O)CC2NCCc3ccccc32)cc1` (centres undefined)?
CCHFV vOTU inh: 0.8

How did CC(C)n1c(-c2ccc(N(C)C)cc2)nc2ccccc21 do in these assays?
FBA Mtb inh: 184.6*; CCHFV vOTU inh: -40.4; MazF activator: -4.8; GDH-TPI inh: 11.0; Mtb betalactam: 80.5

What do the screens show for `CCOC(=O)Cc1c(C)nc2c(-c3ccccc3)c(C)[nH]n2c1=O`?
FBA Mtb inh: 23.4; CCHFV vOTU inh: -9.3; MazF activator: 2.5; GDH-TPI inh: 8.8; Mtb betalactam: 50.9

Results for Cc1n[nH]c(C)c1N1C(=O)c2cccc3c(N4CCCCCC4)ccc(c23)C1=O ?
FBA Mtb inh: -18.2; CCHFV vOTU inh: 11.8; MazF activator: 670.0*; GDH-TPI inh: 10.4; Mtb betalactam: 67.8

What do the screens show for `Cc1ccc(C(=O)NCCc2nnc3c(C(F)(F)F)cc(Cl)cn23)o1`?
FBA Mtb inh: 5.5; CCHFV vOTU inh: -8.2; MazF activator: 2.8; GDH-TPI inh: 10.3; Mtb betalactam: 0.0

Results for COc1cc(NC(=O)COc2ccccc2[N+](=O)[O-])ccc1NC(=O)c1cccs1 ?
FBA Mtb inh: 0.0; CCHFV vOTU inh: 7.6; MazF activator: -18.6; GDH-TPI inh: 40.7*

Results for C/C(=N\N=C(N)N)c1cc(Cl)ccc1Cl ?
FBA Mtb inh: -1.9; CCHFV vOTU inh: 3.2; MazF activator: 0.6; GDH-TPI inh: -8.6; Mtb betalactam: 0.7

What do the screens show for `COc1cc(/C=N/Nc2nc3ccccc3[nH]2)ccc1O`?
FBA Mtb inh: 2.8; CCHFV vOTU inh: 8.1; MazF activator: -1.6; GDH-TPI inh: 49.6*; Mtb betalactam: 6.6

Results for O=C(/C=C/Nc1ccccc1C(=O)O)c1cccs1 ?
FBA Mtb inh: 4.1; CCHFV vOTU inh: -24.4; MazF activator: -9.3; GDH-TPI inh: 4.7; Mtb betalactam: -2.9

High-throughput results from PubChem.
